Only some compounds are listed: those with a hit (about 4.3% of all), similar ones and a draw of the others.
ADAM10 inh – human ADAM10 inhibitors, primary screen, biochemical, QFRET, HTS; recombinant ADAM10, EDANS/DABCYL FRET peptide cleavage, 3 h; inhibition, % at 7 µM; 370,000 compounds, 0.62% hits; Disintegrin and metalloproteinase domain-containing protein 10 (Homo sapiens), O14672;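 active = inhibition above a per-campaign cutoff equal to the mean of compounds falling between control-based bounds plus 3 SD, cut at about 20% in these data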
Target sequence (O14672 214-748 limits assumed): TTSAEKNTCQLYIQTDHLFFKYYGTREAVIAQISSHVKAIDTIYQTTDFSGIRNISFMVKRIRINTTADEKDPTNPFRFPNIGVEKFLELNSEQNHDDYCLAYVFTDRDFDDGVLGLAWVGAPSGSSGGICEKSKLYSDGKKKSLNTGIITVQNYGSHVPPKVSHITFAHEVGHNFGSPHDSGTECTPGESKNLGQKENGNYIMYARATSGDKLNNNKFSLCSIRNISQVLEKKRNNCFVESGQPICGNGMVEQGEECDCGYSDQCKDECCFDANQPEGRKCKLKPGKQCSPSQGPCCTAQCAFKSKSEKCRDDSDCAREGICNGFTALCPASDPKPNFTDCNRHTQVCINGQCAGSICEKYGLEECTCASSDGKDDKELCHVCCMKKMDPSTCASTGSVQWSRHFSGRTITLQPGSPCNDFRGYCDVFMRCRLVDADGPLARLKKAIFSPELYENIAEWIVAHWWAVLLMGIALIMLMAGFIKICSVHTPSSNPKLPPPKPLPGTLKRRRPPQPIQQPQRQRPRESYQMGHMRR
sPLA2-III inh – human group III sPLA2 inhibitors, primary screen, biochemical, QFRET, BODIPY PC-A2 liposome substrate; Group 3 secretory phospholipase A2 (Homo sapiens), Q9NZ20; QFRET BODIPY PC-A2 liposome hydrolysis, fluorescence; inhibition, % at 12.2 µM; 370,000 compounds, 0.56% hits; AID 743126, 2013;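 active = inhibition above mean plus 3 SD of compounds lying within the high and low control bounds, cut at about 19% in these data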
ADAM17 inh – ADAM17 inhibitors, primary screen, biochemical, QFRET | Disintegrin and metalloproteinase domain-containing protein 17 (Homo sapiens), P78536 | recombinant ADAM17, EDANS/DABCYL FRET peptide cleavage | inhibition, % at 6.95 µM | 370,000 compounds, 0.83% hits;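 active = inhibition above the mean of compounds lying between control limits plus 3 SD, set per campaign, cut at about 8.5% in these data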
FAS-TE inh – FAS thioesterase domain inhibitors, primary screen, biochemical, fluorescence intensity, uHTS. recombinant FAS-TE, OMFH fluorogenic substrate, fluorescence endpoint. inhibition, % at 15 µM. 360,000 compounds, 0.67% hits. AID 602261, 2012;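 active = compounds whose normalised, plate-corrected inhibition of enzyme fluorescence in the single-dose primary screen is 50% or more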
GRIN3A LBD mod – binders of NR3A ligand-binding domain, primary screen, biophysical, differential scanning fluorimetry, uHTS. AID 1259313, 2017. NR3A LBD differential scanning fluorimetry, Tm shift; 0% = protein alone, 100% = glycine-bound protein. Tm shift relative to glycine control, % at 25 µM. 340,000 compounds, 2.5% hits. Glutamate receptor ionotropic, NMDA 3A (GRIN3A) ligand-binding domain;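 active = melting temperature shift of at least 10% of the positive control shift, at one fixed dose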
Hits are given with their value; i = inactive; nt = no result shown.

SMILES	ADAM10 inh	sPLA2-III inh	ADAM17 inh	FAS-TE inh	GRIN3A LBD mod
O=C1N/C(=N\N=C\c2cccs2)SC1Cc1ccc(Cl)cc1Cl (configuration not stated)	i	i	i	i	i
O=C1c2cccc3c([N+](=O)[O-])ccc(c23)C(=O)N1c1nccs1	i	i	i	i	10
Brc1ccc(/C=N/Nc2ccccc2)cc1	i	i	i	i	20.4
Fc1ccc(Cn2ccc3ccc(-c4ccc5ccn(Cc6ccc(F)cc6)c5c4)cc32)cc1	i	i	i	nt	nt
O=C(O)C(c1ccccc1)N1C(=O)/C(=C\c2ccc(-c3ccccc3Cl)o2)SC1=S (configuration not stated)	i	i	i	i	31.1
Cc1cnc(C(=O)OCC(=O)Nc2ccccc2[N+](=O)[O-])cn1	i	i	i	i	11
NS(=O)(=O)c1cccc(NC(=O)COC(=O)c2cc(-c3ccc(Cl)cc3)nc3ccccc23)c1	i	i	i	i	34
O=C(COc1ccc(Cl)cc1Cl)Nc1ccc(C(=O)Nc2ccccc2C(=O)O)cc1	i	i	i	i	16
COc1ccc(C2CC(c3cccc(F)c3)=NN2c2ccc(S(N)(=O)=O)cc2)cc1 (configuration not stated)	i	i	i	i	36.8
CCCN(CCC)Cc1c(C(=O)N/N=C/c2c[nH]c3ccccc23)nnn1-c1nonc1N	i	i	i	i	21.9
O=C(NCCc1c[nH]c2ccccc12)OCc1cn(Cc2ccccc2Cl)nn1	i	i	i	nt	nt
Cc1cc(Nc2ccc(Br)cc2)nc(-c2ccccc2O)n1	i	i	i	i	29
Cc1[nH]c2ccccc2c1/C=N/NC(=O)c1cc(-c2ccccc2)n[nH]1	i	i	i	i	19
COc1ccccc1NC(=O)OC[C@@H]1CSCCS(=O)(=O)N1	i	i	i	nt	nt
CCCCc1c(-c2ccccc2OC)ncn1Cc1ccc(Cl)cc1Cl	i	i	i	nt	nt
CC(=O)Nc1ccc(S(=O)(=O)N(C)CC(=O)OCC(=O)N2CCCC2=O)cc1	i	i	i	i	17
CCc1cccc2c(C(=O)CN3C(=O)C(=O)N(C4CCCC4)C3=O)c[nH]c12	i	i	i	i	23
CC1Cc2ccccc2N1C(=O)COC(=O)c1ccc(O)cc1 (configuration not stated)	i	i	i	i	i
Cc1ccc(S(=O)(=O)N/N=C/c2cccc([N+](=O)[O-])c2)cc1	i	i	i	i	i
Cc1ccc(NC(=O)Nc2cnc3ccccc3c2)cc1	i	i	i	i	27
O=C(CSc1nnc(-c2ccncc2)n1-c1ccccc1)Nc1cccc2ccccc12	i	i	i	nt	nt
CN(C)c1ccc(C=c2c3ccccc3n3c2cc(-c2ccc(Cl)cc2)[n+]3C)cc1	i	48	i	i	i
CC(C)=CCC[C@](C)(O)C1CC[C@]2(C)C1C(O)CC1[C@@]3(C)CCC(O)C(C)(C)C3C(O[C@@H]3OC(CO)C(O)C(O)C3O[C@@H]3OC(C)C(O)C(O)C3O)C[C@]12C (some centres not stated)	i	i	i	i	10
Cc1ccc(NC(=O)Nc2ccnc(-c3cccnc3)n2)cc1	i	i	i	i	34
Cc1cc(C)cc(N(CC(=O)Nc2ccc(-c3nc4ccc(C)cc4s3)cc2)S(C)(=O)=O)c1	i	i	i	i	25.9
SMILES	ADAM10 inh	sPLA2-III inh	ADAM17 inh	FAS-TE inh	GRIN3A LBD mod
CCOc1ccc(-n2c(COc3ccc(C)cc3)nnc2SCC(=O)Nc2ccc(F)c(F)c2)cc1	i	i	i	nt	nt
O=S1(=O)C=CCN1Cc1cn(Cc2cccc(Cl)c2)nn1	i	i	i	nt	nt
Cc1cc(C)nc(NS(=O)(=O)c2ccc(NC(=O)CN3C(=O)S/C(=C\c4ccccc4)C3=O)cc2)n1	i	i	i	i	11
N/C(=N\OC(=O)c1cccc(Br)c1)c1ccc([N+](=O)[O-])cc1	i	i	i	i	13.7
COc1ccc([C@@H]2[C@@H]3C(=O)N(C(C)(C)C)C(=O)[C@@H]3[C@]3(Cc4ccccc4)C(=O)N(c4ccc(C(F)(F)F)cc4)C(=O)N23)cc1	i	i	i	i	i
CCCC[C@H]1C2CC(OC(=O)Nc3cccc(F)c3)C(C2)[C@H]2CCCCN21 (some centres not stated)	i	i	i	nt	nt
C=CCNCc1ccc(OC)cc1OC	i	i	i	nt	nt
COC(=O)[C@]12C[C@H](CC(=O)NCCCCc3ccccc3)C(=O)N(CCc3ccc(OC)c(OC)c3)C1=C[C@H](C(C)C)O[C@@H]2C1CC1	i	i	i	nt	nt
COc1ccccc1C(=O)N1CCN(C(=O)[C@@H](Cc2ccccc2)NC(=O)[C@H]2O[C@@H](n3ccc(N)nc3=O)[C@H](O)[C@@H]2O)CC1	i	i	i	nt	nt
Cc1ccc(N(CC(=O)N/N=C/c2ccc(OC3CSC3)cc2)S(=O)(=O)c2ccccc2)cc1	i	i	i	i	i
CCOc1ccc(NC(=O)Nc2ccc3nccnc3c2)cc1	i	i	i	i	24
CCN1Cc2nnn(Cc3ccc(C)cc3)c2-c2ccccc2S1(=O)=O	i	i	i	nt	nt
COc1cc(/C=C2\N=C(c3ccccc3)OC2=O)ccc1OC(C)=O	i	i	i	i	i
FC(F)(F)c1cccc(NC(=S)Nc2ccc(Cl)c(Cl)c2)c1	i	i	i	i	19
N#C/C(=C\c1ccc(-c2ccccc2Cl)o1)C(=O)Nc1nc2ccccc2s1	i	i	i	i	18.3
O=C(CSc1nnc(-c2cccs2)o1)Nc1cccc2ccccc12	i	i	i	nt	nt
Cc1[nH]c2ccccc2c1/C=N/NC(=O)c1ccc(N)cc1	i	i	i	i	11
COc1c(/C=N/Nc2ccc([N+](=O)[O-])cc2[N+](=O)[O-])c(C)nn1-c1ccccc1	i	i	i	i	i
CCn1c(=O)c(=O)[nH]c2c(=O)oc3ccc(S(=O)(=O)Nc4ccccc4)cc3c21	i	i	i	i	16
O=[N+]([O-])c1cccc(S(=O)(=O)Nc2ccc(-c3ccc(N4CCCC4)nn3)cc2)c1	i	i	i	i	31.1
Cc1ccc(CN2CCCCC(NC(=O)c3cccc([N+](=O)[O-])c3)C2=O)cc1 (configuration not stated)	i	i	i	nt	nt
CCOc1ccc(NC(=O)c2ccc(NC(=S)NC3CC3)cc2)cc1	i	i	i	i	30.9
O=C(Nc1ccon1)c1cc2c(s1)CCCC2	nt	nt	nt	i	i
Cc1ccnc(Nc2nc(-c3ccc(O)cc3)cs2)c1	i	i	i	i	18
COc1cc(C(=O)Oc2ccccc2/C=N/NC(=O)c2ccc(C)c(Cl)c2)cc(OC)c1OC	i	i	i	i	i
CCOc1ccccc1Nc1ccnc2cc(Cl)ccc12	i	i	i	i	228
C=CCN1[C@H](CO)[C@H](c2ccc(Br)cc2)[C@@H]1C#N	i	i	i	nt	nt
O=C(Nc1cc(S(=O)(=O)Nc2ccc(Cl)cc2)ccc1O)c1ccc(S(=O)(=O)N2CCCCCC2)cc1	i	i	i	i	30
Cc1ccc(NC(=O)c2cc3ccccc3oc2=N)cc1	i	i	i	i	i
